697 NFkB inh: inhibitors of the PMA/ionomycin-induced NF-kB reporter in 697 B cells; 697 B-cell NF-kB luciferase reporter, 16 h; inhibition, % at 4 µM; hit rate 0.33% among 330,000; AID 435022; in the data active means inhibition above about 35%
Jurkat NFkB inh: lowers PMA/ionomycin-induced NF-kB signal in Jurkat cells; hit rate 0.53% among 330,000; inhibition, % at 4 µM; PMA/ionomycin-induced NF-kB luciferase reporter, luminescence; in the data active means inhibition above about 50%
HIF act: HIF pathway transcriptional activation. U2OS HRE-luciferase reporter, luminescence; normalized: DMSO 0%, desferrioxamine 100%. AID 1910. hit rate 0.32% among 300,000. activation, % at 7.5 µM (by protocol);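 active means mean activation of at least 10% of the iron chelator positive control signal, with at least half of replicates also reaching 10%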
F508del corr: correctors of CFTR F508del function in bronchial epithelial cells. hit rate 0.36% among 350,000. CFBE cells, YFP halide quenching; stimulated with forskolin plus potentiator P3; % fluorescence drop versus neutral controls. activity (quench increase), % at 7.58 µM;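 active means mean added fluorescence quench of at least 8% versus neutral control, with both replicates also reaching 8%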;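 further: cells transiently co-express mutant CFTR-F508del with the halide-sensitive YFP; corrector assay measuring rescue of mutant channel to the surface after 24 h compound exposure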
Numbers stand for hits; - = inactive; . = not tested or not shown. This is a sample that favours compounds with a hit; in the whole collection about 0.93% have one here.

SMILES | 697 NFkB inh | Jurkat NFkB inh | HIF act | F508del corr
Cc1cccc(N(C(=O)C(F)(F)F)C(C(=O)NC2CCCCC2)c2cccs2)c1 (stereo not drawn) | - | - | - | .
CN(C)C(=O)C[C@@H]1CC[C@H]2[C@@H](COC[C@H](O)CN2C(=O)C2CCCC2)O1 | . | . | . | -
O=C(O)c1ccccc1-c1nc(-c2ccccc2)c(-c2ccccc2)[nH]1 | - | - | - | 13
CC(NC(=O)CN(C)Cc1nc2ccccc2c(=O)[nH]1)c1ccccc1 (stereo not drawn) | - | - | - | .
O=C(CN1CCCC1)Nc1ccc(-c2nc3cc(NC(=O)CN4CCCC4)ccc3o2)cc1 | - | - | 13 | .
COc1cccc(C#Cc2ccc3c(c2)[C@H]2[C@H](CCN2C(C)=O)[C@H](CO)N3)c1 | . | . | . | -
CCOc1ccc(NC(=O)c2ccccc2NC(=O)CNC2CCCC(C)C2C)cc1 (stereo not drawn) | - | - | . | 11
Cc1onc(-c2ccccc2Cl)c1C(=O)N1CCN(c2cccc(Cl)c2)CC1 | - | - | - | 8.1
COc1ccc(S(=O)(=O)N(C)C[C@H]2Oc3ccc(NS(=O)(=O)c4cn(C)cn4)cc3C(=O)N([C@H](C)CO)C[C@H]2C)cc1 | . | . | . | -
COc1ccc2c3c(n(C)c2c1)[C@H](CO)N(CC1CCOCC1)CC31CN(C(=O)Nc2ccccc2)C1 | . | . | . | -
O=S(=O)(c1ccc(F)cc1)c1snnc1-c1ccccc1 | . | . | - | -
CCc1nc(N)nc(N)c1-c1ccc(Cl)c([N+](=O)[O-])c1 | . | . | . | 9.1
COc1ccc(C(=O)OCC(=O)N2C(C)CCCC2C)cc1S(=O)(=O)N1CCOCC1 (stereo not drawn) | - | - | . | 11
COc1ccccc1OCCNC(=O)CCNC(=O)c1ccccc1OC | - | - | . | 24
O=C(NC1CCCCCC1)c1ccc(CS(=O)(=O)Cc2ccccc2F)o1 | - | - | - | -
CC(O)CNCc1ccc(-c2ccccc2)cc1 (stereo not drawn) | - | - | - | .
C[C@H]1CN([C@@H](C)CO)S(=O)(=O)c2ccc(C#Cc3ccccc3F)cc2O[C@H]1CN(C)C(=O)c1ccc2c(c1)OCO2 | . | . | . | 9.6
C[C@@H]1CN([C@H](C)CO)C(=O)c2cccc(NC(=O)CCCCCC(=O)Nc3ccccc3N)c2O[C@@H]1CN(C)Cc1ccc(Cl)c(Cl)c1 | . | . | . | -
COc1cc(C(=O)Nc2sc(C)c(C)c2C(=O)O)cc(OC)c1OC | - | - | 165.0 | -
O=C(N/N=C/c1cc(Br)cc(Br)c1O)c1ccncc1 | - | - | 13 | -
CN(CC(=O)Nc1cc(C(F)(F)F)ccc1-n1cncn1)Cc1nc2ccccc2c(=O)[nH]1 | . | . | . | -
CO[C@@H](CN(C)S(=O)(=O)c1ccc(Cl)cc1)[C@@H](C)CN([C@H](C)CO)S(=O)(=O)c1cccc(Cl)c1 | . | . | . | -
O=C(CN1CCOCC1)N1CC[C@@H]2[C@@H](CO)Nc3ccc(-c4ccc(F)cc4)cc3[C@@H]21 | . | . | . | -
CCCn1c(=NC(=O)c2c(-c3c(F)cccc3Cl)noc2C)c(C(=O)OCC)cc2c(=O)n3ccccc3nc21 | - | - | 23 | .
CC(C)Sc1nc(N)c2c3c(sc2n1)CN(C)CC3 | - | - | 13 | .
SMILES | 697 NFkB inh | Jurkat NFkB inh | HIF act | F508del corr
CC(=O)Nc1ccc(-c2csc(NC(=O)CN3C(=O)NC4(CCCC4)C3=O)n2)cc1 | - | - | - | 8.1
O=C(C[C@H]1CC[C@@H](NS(=O)(=O)c2cccc(F)c2)[C@@H](CO)O1)NCc1ccc2c(c1)OCO2 | . | . | . | -
O=C(N/N=C/c1cc(Cl)cc(Cl)c1O)c1ccncc1 | - | - | 29 | -
O=C(CSc1nnc2n(C3CCCC3)c(=O)c3ccccc3n12)N1CCCCCC1 | - | - | - | .
CCOC(=O)c1c(NC(=O)C(=O)N/N=C/c2ccccc2O)sc2c1CCCCC2 | - | - | - | 16
CN(C[C@@H]1N[C@H](CO)[C@H]1c1ccccc1)C(=O)c1ccccn1 | . | . | . | 8.6
COCCn1c(=NC(=O)c2ccc(S(=O)(=O)N3CCCc4ccccc43)cc2)sc2cc(S(C)(=O)=O)ccc21 | - | - | 105 | .
CCN(C(=O)COc1ccc2ccc(=O)oc2c1)C1CCCCC1 | - | - | . | 18
COc1ccccc1Cn1nc(C(=O)O)c2ccccc2c1=O | - | - | - | -
Cc1ccc(C(=O)Nc2ccc(N3CCN(C)CC3)cc2)cc1 | - | - | - | -
CCC(=O)N1CC2(C1)[C@H](c1ccccc1)[C@@H](CO)N2C(=O)c1ccncc1 | . | . | . | -
CCOC(=O)N1CCN(c2c(NCc3ccc(Cl)cc3)c(=O)c2=O)CC1 | - | - | - | -
O=C1c2ccccc2C(=O)c2c1cccc2N(CCO)CCO | - | - | - | 13

Source: PubChem BioAssay
